Test results: PubChem BioAssay (NCATS)
Where “and” joins values, the source holds several entries; their conditions need not be identical. Equal entries are not always repeated. Records with an inconclusive call do not appear. Calls of active or inactive are those of the source. Unless noted, the call rests on the fitted dose curve; in most records, active means well fitted curve in the direction sought with a large enough effect; inconclusive means small, poorly fitted or top-dose-only effect, or another doubt; inactive means no such curve, though single readings can be large; an effect the other way counts as inactive or inconclusive.

Assays:
[1] = Cell Viability - SH-SY5Y (AID 544); settings: SH-SY5Y neuroblastoma cell viability; viability change, negative = cytotoxic: at 92.2 µM (top of the series);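 further: cells exposed to compound for 40 hours; 0% = DMSO alone and -100% = 100 µM tamoxifen; nearly all actives have a fitted effect of over 55% in size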
Summary of the method: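 Quantitative HTS in SH-SY5Y neuroblastoma cells, 40 hr treatment at 37 °C, ATP content by luciferase luminescence; AC50 from Hill fits.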

[2] = Cell Viability - Renal Proximal Tubule (AID 545);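 further: cells exposed to compound for 40 hours; 0% = DMSO only and -100% = 100 µM tamoxifen; nearly all actives have a fitted effect of over 40% in size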
Summary of the method: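 Primary rat renal proximal tubule cells (1000/well) were treated with compounds for 40 hr at 37 °C in complete medium. Intracellular ATP was measured by CellTiter-Glo luminescence, and AC50 values came from Hill-equation fits of concentration-response data.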

[3] = Cell Viability - Mesenchymal (AID 546);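 further: cells exposed to compound for 40 hours before reading; 0% = DMSO only and -100% = 100 µM tamoxifen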
Summary of the method: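 In this qHTS cytotoxicity format, glomerulus-derived human mesenchymal kidney cells received compound for 40 hr, then luciferase-based ATP quantitation. Concentration-response data were fitted with the Hill equation.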

[4] = Cell Viability - LYMP1-003 - Assay at 40 hr (AID 964); further: on the % scale 0 is the no-effect control and ±100 the full control effect; nearly all actives have a fitted effect of over 60% in size
Summary of the method: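 Acute toxicity is scored as a concentration-dependent loss of intracellular ATP in LYMP1-003 cells (2500/well, complete medium) after 40 hr at 37 C, measured by CellTiter-Glo luminescence; AC50 values derive from standard Hill modelling.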

[5] = Cell Viability - LYMP2-011 (AID 969);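 further: cells exposed to compound for 24 hours; 0% = DMSO only and full inhibition = 92 µM tetraoctylammonium bromide; nearly all actives have a fitted effect of over 60% in size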
Summary of the method: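 Cells seeded at 2500 per well rest 5 hr before compound addition, then incubate 24 hr at 37 C. CellTiter-Glo reagent is added for 30 min at room temperature before luminescence detection.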

[6] = Cell Viability - LYMP2-002 (AID 977);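 further: compound exposure lasted 24 h at 37 °C; plate controls were DMSO only for no effect and 92 µM tetraoctylammonium bromide for full effect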
Summary of the method: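 In this qHTS viability screen, 2500 human lymphoblastoid cells per well receive compound for 24 hr at 37 C, and luciferase-based ATP luminescence gives the viability signal. Tetraoctylammonium bromide serves as positive control.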

[7] = Cell Viability - LYMP2-010 (AID 981);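 further: cells exposed to compound for 24 hours at 37 °C; on the % scale 0 is the no-effect control and ±100 the full control effect; nearly all actives have a fitted effect of over 55% in size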
Summary of the method: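 This 24 hr viability screen uses LYMP2-010 lymphoblastoid cells, quantifies ATP via luciferase luminescence, and derives AC50 from Hill fits of qHTS concentration-response data.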

[8] = Cell Viability - LYMP2-012 (AID 982);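 further: cellular ATP by luciferase luminescence where a drop means cytotoxicity; cells exposed to compound for one day before reading; 0% = DMSO only and full loss = 92 µM tetraoctylammonium bromide; nearly all actives have a fitted effect of over 55% in size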
[9] = molecular target: Peroxisome proliferator-activated receptor delta (Homo sapiens) (UniProt Q03181); assay: qHTS assay for small molecule agonists of peroxisome proliferator-activated receptor delta signaling (AID 588534; calls by dose curve;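 further: 0% = DMSO basal wells and 100% = positive control agonist at 10 µM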)
Summary of the method: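 EC50 and efficacy values derive from Hill fits of a concentration series in a beta-lactamase reporter cell assay. Exposure is 18 hrs at 37 C, with CCF4 fluorescence as the readout.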

[10] = molecular target: Retinoic acid receptor RXR-alpha (Homo sapiens) (UniProt P19793); assay: qHTS assay for small molecule agonists of retinoid X receptor alpha signaling (AID 588544; calls by dose curve;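 further: 0% = DMSO basal wells and 100% = reference agonist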)
[11] = molecular target: Thyroid hormone receptor beta (Homo sapiens) (UniProt P10828); assay: qHTS assay for small molecule agonists of thyroid hormone receptor beta signaling (AID 588545; calls by dose curve)
Summary of the method: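 Cells (2500/well) were seeded, incubated 4 hrs at 37 C, dosed with a compound series, incubated 18 hrs, loaded with CCF4 dye for 2 hrs at RT, then read for fluorescence. Data were scaled between DMSO (0%) and 10 nM T3 (100%).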

[12] = molecular target: Retinoic acid receptor RXR-alpha (Homo sapiens) (UniProt P19793); assay: qHTS assay for small molecule antagonists of retinoid X receptor alpha signaling (AID 588546; active means well fitted inhibition curve with a large enough effect in the signal ratio, with a control signal flat, not every such curve was filed as active; the % refers to the signal ratio;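 further: cells stimulated with 9-cis-retinoic acid as agonist; on the % scale 0 is the no-effect control and ±100 the full control effect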); settings: HEK293T RXRa-UAS-bla, beta-lactamase ratio, antagonist mode
Summary of the method: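 Beta-lactamase reporter inhibition, read as CCF4 fluorescence ratio (ex 405, em 460/530 nm) after 2 h at RT. HEK293T UAS-bla cells, 2500/well, were stimulated with 9-cis-RA at 500 or 100 nM final alongside test compound for 18 h at 37 C.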

[13] = molecular target: Thyroid hormone receptor beta (Homo sapiens) (UniProt P10828); assay: qHTS assay for small molecule antagonists of thyroid hormone receptor beta signaling (AID 588547; active means well fitted inhibition curve with a large enough effect in the signal ratio, with a control signal flat, not every such curve was filed as active; the % refers to the signal ratio;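 further: cells stimulated with 0.4 nM T3 agonist during compound exposure; on the % scale 0 is the no-effect control and ±100 the full control effect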); settings: TR-UAS-bla HEK293, beta-lactamase ratio, antagonist mode, 18 h
Summary of the method: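 TR-UAS-bla GripTite HEK293 cells in 2% charcoal/dextran FBS medium were preincubated 4 h at 37 C, given compound (0.59 nM to 92 uM) plus 0.4 nM T3 (final) for 18 h, then CCF4 for 2 h at RT; Hill fit gave IC50.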

[14] = qHTS assay for small molecule agonists of the antioxidant response element (ARE) signaling pathway measured by Nrf2-dependant transcriptional activity (AID 720636; active means well fitted curve in the direction sought with a large enough effect in the repeat runs; an effect the other way counts as inactive or inconclusive; further: % of control where 0% means no effect)
Summary of the method: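 Quantitative HTS format in HepG2 cells stably expressing an ARE-luciferase reporter; 16 hr compound treatment at 37 C, luciferase signal detected with ONE-Glo.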

[15] = qHTS assay for small molecule antagonists of the retinoid-related orphan receptor gamma (ROR-gamma) signaling pathway - cell viability counter screen (AID 720652; active means well fitted curve in the direction sought with a large enough effect in the repeat runs; an effect the other way counts as inactive or inconclusive;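 further: CHO reporter cells with doxycycline-induced ROR-gamma expression; compound exposure lasted 16 hr before ATP read; on the % scale 0 is the no-effect control and ±100 the full control effect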)
Summary of the method: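 ATP-based viability readout in the ROR-gamma reporter CHO cells after 16 hr compound exposure under doxycycline induction.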

[16] = molecular target: Nuclear receptor subfamily 1 group I member 2 (Rattus norvegicus) (UniProt Q9R1A7); assay: qHTS assay for small molecule activators of the rat pregnane X receptor (rPXR) signaling pathway (AID 651751; call rule not given here; further: 0% is about no effect); settings: rPXR reporter cells, luciferase (One-Glo), 24 h
[17] = qHTS assay for small molecule activators of the human pregnane X receptor (PXR) signaling pathway (AID 720659; call rule not given here; further: 0% is about no effect)
[18] = Cell Viability - HUV-EC-C (AID 542);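 further: cells exposed to compound for 40 hours; on the % scale 0 is the no-effect control and ±100 the full control effect; nearly all actives have a fitted effect of over 35% in size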
Summary of the method: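 Concentration-dependent ATP loss in HUV-EC-C cells is the measure. Exposure lasts 40 hr at 37 °C; luminescence follows CellTiter-Glo addition, and Hill fits give AC50.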

[19] = qHTS assay for small molecule disruptors of the mitochondrial membrane potential - 1 hr assay (AID 651754; calls by dose curve; further: on the % scale 0 is the no-effect control and ±100 the full control effect; nearly all actives have a fitted effect of over 35% in size)
Summary of the method: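 In this qHTS format, a 1 hr compound treatment of HepG2 cells precedes Mito-MPS staining, and membrane potential is judged from aggregate (red) against monomer (green) fluorescence intensity.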

[20] = qHTS assay for environmental chemicals that activate the Aryl hydrocarbon Receptor (AhR) signaling pathway (AID 651777); settings: 1A2-DRE human hepatoma cells, luciferase, 24 h; activation: stronger effect = higher value; further: % of control where 0% means no effect; nearly all actives have a fitted effect of over 15% in size
Summary of the method: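 Quantitative HTS in stably transfected human liver-derived cells whose luciferase gene sits downstream of the CYP1A2 promoter and dioxin response element. After 24 hr exposure at 37 C, One-Glo luminescence was measured.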

Sequence of Nuclear receptor subfamily 1 group I member 2 (Rattus norvegicus) (Q9R1A7 whole entry, looked up): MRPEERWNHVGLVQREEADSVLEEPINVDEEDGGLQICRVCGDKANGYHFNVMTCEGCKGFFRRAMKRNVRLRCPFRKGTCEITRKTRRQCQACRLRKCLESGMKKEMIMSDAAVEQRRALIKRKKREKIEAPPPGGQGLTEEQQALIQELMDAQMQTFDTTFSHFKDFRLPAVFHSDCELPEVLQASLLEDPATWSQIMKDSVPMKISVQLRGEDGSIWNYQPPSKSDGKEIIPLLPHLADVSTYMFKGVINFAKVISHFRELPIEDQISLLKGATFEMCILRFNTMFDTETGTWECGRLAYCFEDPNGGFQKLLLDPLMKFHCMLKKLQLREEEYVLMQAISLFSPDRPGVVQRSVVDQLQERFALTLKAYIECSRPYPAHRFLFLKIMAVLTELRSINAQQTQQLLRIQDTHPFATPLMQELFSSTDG
Sequence of Thyroid hormone receptor beta (Homo sapiens) (P10828 whole entry, looked up): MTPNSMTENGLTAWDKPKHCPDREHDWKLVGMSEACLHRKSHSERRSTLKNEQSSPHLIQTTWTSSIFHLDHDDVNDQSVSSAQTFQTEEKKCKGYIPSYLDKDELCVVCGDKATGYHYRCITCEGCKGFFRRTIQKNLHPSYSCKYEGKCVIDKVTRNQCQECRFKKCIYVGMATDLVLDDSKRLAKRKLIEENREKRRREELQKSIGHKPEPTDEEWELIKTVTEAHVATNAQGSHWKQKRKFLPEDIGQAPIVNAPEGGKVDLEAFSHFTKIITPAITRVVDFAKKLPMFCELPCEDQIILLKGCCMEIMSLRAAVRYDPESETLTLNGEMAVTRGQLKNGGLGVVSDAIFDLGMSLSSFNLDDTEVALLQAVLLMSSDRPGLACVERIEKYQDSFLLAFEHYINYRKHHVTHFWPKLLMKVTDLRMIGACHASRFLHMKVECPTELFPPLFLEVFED
Sequence of Peroxisome proliferator-activated receptor delta (Homo sapiens) (Q03181 whole entry, looked up): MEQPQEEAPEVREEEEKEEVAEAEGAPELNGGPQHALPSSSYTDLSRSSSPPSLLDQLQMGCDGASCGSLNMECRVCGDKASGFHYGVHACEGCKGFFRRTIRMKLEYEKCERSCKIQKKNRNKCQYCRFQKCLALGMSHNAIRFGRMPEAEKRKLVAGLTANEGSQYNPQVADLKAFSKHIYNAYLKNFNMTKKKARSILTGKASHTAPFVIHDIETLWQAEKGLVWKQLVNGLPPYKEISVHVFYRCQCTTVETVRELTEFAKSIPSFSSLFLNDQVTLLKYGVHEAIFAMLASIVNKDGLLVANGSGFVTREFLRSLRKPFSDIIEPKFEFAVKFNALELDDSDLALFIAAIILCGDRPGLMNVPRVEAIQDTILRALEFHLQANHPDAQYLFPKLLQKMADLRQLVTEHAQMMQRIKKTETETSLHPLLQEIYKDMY
Sequence of Retinoic acid receptor RXR-alpha (Homo sapiens) (P19793 whole entry, looked up): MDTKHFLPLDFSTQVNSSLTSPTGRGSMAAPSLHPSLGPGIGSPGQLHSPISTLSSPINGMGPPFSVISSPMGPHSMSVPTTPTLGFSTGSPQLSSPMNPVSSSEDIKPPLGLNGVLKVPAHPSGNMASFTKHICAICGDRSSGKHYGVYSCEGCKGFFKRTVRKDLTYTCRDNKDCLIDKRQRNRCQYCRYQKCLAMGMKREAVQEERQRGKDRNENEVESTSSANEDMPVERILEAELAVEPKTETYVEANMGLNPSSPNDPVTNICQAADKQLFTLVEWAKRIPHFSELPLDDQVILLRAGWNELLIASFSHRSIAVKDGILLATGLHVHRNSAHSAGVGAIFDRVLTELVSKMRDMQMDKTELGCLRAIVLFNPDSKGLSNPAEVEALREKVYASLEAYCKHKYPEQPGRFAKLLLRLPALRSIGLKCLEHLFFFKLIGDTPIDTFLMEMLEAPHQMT

CSSC
inactive: Potency [1] | outcome [2] | Potency [3] | Potency [4] | Potency [5] | Potency [6] | Potency [7] | Potency [8] | outcome [9] | outcome [10] | Potency [11] | max response [12] 7.08% | activity change % (negative = inhibition) [13] -18.7% | Potency [14] | Potency [15] | max response [16] -2.6% | outcome [17]

O=C(O)c1cc(Cl)ccc1Cl
inactive: Potency [18] | Potency [1] | outcome [2] | Potency [3] | Potency [4] | Potency [6] | Potency [7] | Potency [8] | outcome [9] | outcome [10] | Potency [11] | max response [12] -2.77% | activity change % (negative = inhibition) [13] 12.5% | Potency [19] | activation [20] -1.02% | Potency [15] | max response [16] -1.07% | outcome [17]

O=[N+]([O-])c1ccc(Cl)cc1
inactive: Potency [18] | Potency [1] | Potency [3] | Potency [4] | Potency [5] | Potency [7] | Potency [8] | outcome [10] | Potency [11] | activity change % (negative = inhibition) [13] 3.07% and -2.63% | Potency [19] | activation [20] -0.207% and 4.63% | Potency [14] | Potency [15] | max response [16] 5.34% and 1.87% | outcome [17]

ClC=CCl
inactive: Potency [18] | Potency [1] | outcome [2] | Potency [3] | Potency [6] | Potency [7] | Potency [8] | outcome [9] | outcome [10] | Potency [11] | max response [12] -1.6% | activity change % (negative = inhibition) [13] -5.48% | Potency [19] | activation [20] 0.329% | Potency [14] | Potency [15] | max response [16] -4.21% | outcome [17]

C=CCCC#N
inactive: Potency [18] | Potency [1] | outcome [2] | Potency [3] | Potency [5] | Potency [6] | Potency [8] | outcome [9] | outcome [10] | Potency [11] | max response [12] 17.4% | activity change % (negative = inhibition) [13] 9.59% | Potency [19] | Potency [14] | Potency [15] | max response [16] -6.54% | outcome [17]

CCSC(=O)N1CCCCCC1
inactive: Potency [18] | Potency [1] | outcome [2] | Potency [3] | Potency [4] | Potency [5] | Potency [6] | Potency [7] | Potency [8] | outcome [9] | outcome [10] | Potency [11] | activity change % (negative = inhibition) [13] -3.1% and -10.9% | Potency [19] | activation [20] -0.667% and 0.714% | Potency [15] | max response [16] -3.47% and 3.01% | outcome [17]

N#C/C(N)=C(/N)C#N
inactive: Potency [18] | Potency [1] | outcome [2] | Potency [3] | Potency [4] | Potency [5] | Potency [6] | Potency [7] | Potency [8] | outcome [9] | outcome [10] | Potency [11] | activity change % (negative = inhibition) [13] -2.94% | Potency [19] | activation [20] 0.971% | Potency [15] | max response [16] -1.96% | outcome [17]

BrC(Br)Br
inactive: Potency [18] | Potency [1] | outcome [2] | Potency [4] | Potency [5] | Potency [6] | Potency [7] | Potency [8] | outcome [9] | max response [12] 20% | activity change % (negative = inhibition) [13] -8.09% | Potency [19] | Potency [14] | Potency [15] | max response [16] 0.0785% | outcome [17]

CC(C)OS(C)(=O)=O
inactive: Potency [18] | Potency [1] | outcome [2] | Potency [5] | Potency [6] | Potency [7] | Potency [8] | outcome [9] | outcome [10] | activity change % (negative = inhibition) [13] 8.49% | Potency [19] | activation [20] 1.58% | Potency [14] | Potency [15] | max response [16] -0.369% | outcome [17]

CCCCOC(C)=O
inactive: Potency [18] | Potency [1] | outcome [2] | Potency [3] | Potency [4] | Potency [5] | Potency [6] | Potency [7] | Potency [8] | outcome [9] | outcome [10] | Potency [11] | max response [12] 10.8% | activity change % (negative = inhibition) [13] 1.15% | Potency [19] | activation [20] -0.098% | Potency [14] | Potency [15]

ClC(Cl)Br
inactive: Potency [18] | Potency [1] | Potency [4] | Potency [6] | Potency [8] | outcome [9] | max response [12] 5.56% | activity change % (negative = inhibition) [13] 9.06% | Potency [19] | activation [20] 0.136% | Potency [14] | Potency [15] | max response [16] -4.5% | outcome [17]

CCN(N=O)C(N)=O
inactive: Potency [18] | Potency [1] | outcome [2] | Potency [4] | Potency [5] | Potency [6] | Potency [8] | outcome [9] | outcome [10] | Potency [11] | max response [12] -5.46% | activity change % (negative = inhibition) [13] 18.5% | Potency [19] | Potency [14] | Potency [15] | outcome [17]

CCCCCCCCCCCOC(=O)c1ccccc1C(=O)OCCCCCCCCCCC
inactive: Potency [18] | Potency [1] | outcome [2] | Potency [3] | Potency [4] | Potency [6] | Potency [7] | outcome [9] | outcome [10] | Potency [11] | Potency [19] | activation [20] -2.18% | Potency [14] | Potency [15] | max response [16] 1.44%

O=C(O)C(Br)Br
inactive: Potency [18] | outcome [2] | Potency [3] | Potency [4] | Potency [5] | Potency [6] | Potency [7] | Potency [8] | outcome [10] | max response [12] 6.61% | Potency [19] | Potency [15] | max response [16] 1.77% | outcome [17]
